Screening results: PubChem, Sanford-Burnham Center for Chemical Genomics
The list is not random: actives were taken first. Their share in the collection is about 4.1%.
NLRP3 yeast inh: NALP3 inhibition in yeast; Yeast reconstituted NLRP3/ASC/caspase-1, beta-gal luminescence, 24 h; inhibition, % at 10 µM; hit rate 0.39% among 330,000; AID 2825;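 active = inhibition of 50% or more; inactive = inhibition below 50%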
NALP1 yeast inh: inhibitors of NALP1 inflammasome in yeast. S. cerevisiae NALP1/ASC/caspase-1 growth, X-gal OD620, 72 h. hit rate 0.61% among 280,000. inhibition, % at 10 µM; in the data active = inhibition mostly above about 24%, no sharp cut-off; inactive = mostly below about 32%
TIM10 inh: TIM10 yeast growth inhibition | S. cerevisiae TIM10 strain growth, BacTiter-Glo luminescence, 24 h | inhibition, % at 10 µM | AID 463195 | hit rate 1.4% among 330,000;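 active = inhibition of 40% or more at the single tested concentration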;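 also: wild-type TIM10 isogenic control strain grown at permissive 25 °C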
tim10-1 inh: growth inhibitors of tim10-1 mutant yeast; S. cerevisiae tim10-1 ts strain growth, BacTiter-Glo, 24 h; inhibition, % at 20 µM; hit rate 2.2% among 330,000; AID 463190;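 active = inhibition of at least 40%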;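 also: mutant grown at 25 °C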
tim23-1 inh: tim23-1 yeast growth inhibition; S. cerevisiae tim23-1 growth, BacTiter-Glo luminescence, 24 h; inhibition, % at 20 µM; hit rate 1.3% among 330,000;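 active = growth inhibition of the mutant yeast at or above 50%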;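 also: temperature-sensitive mutant grown at 25 °C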
tim23-1 conf: tim23-1 yeast growth inhibition, confirmed; shares compounds with tim23-1 inh; S. cerevisiae tim23-1 growth, BacTiter-Glo luminescence, 24 h; inhibition, % at 20 µM; hit rate 83% among 4,400; AID 463218;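 active = inhibition above about 39% in either of two replicate wells at 20 µM, limit read from the data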;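 also: temperature-sensitive tim23-1 mutant grown at 25 °C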
Each line names hits and unclear results; the compound was inactive in the other large screens (follow-up assays come after a bar, where shown); ! = a repeat was not active.

CC(NC(=S)NCCN1CCOCC1)C12CC3CC(CC(C3)C1)C2 (stereo unspecified)	none
Fc1ccc(NCc2nnc(SCc3nnc(-c4ccccc4)o3)n2CC2CCCO2)cc1 (stereo unspecified)	none
Cc1cc([N+](=O)[O-])ccc1NC(=S)NC(=O)Cc1ccccc1	tim23-1 inh 50 | tim23-1 conf inactive
CCCNC(=O)c1oc2ccc3c(c2c1C)C(O)CC(C)(C)O3 (stereo unspecified)	none
COc1ccc2c(CC(=O)Nc3cccc(S(=O)(=O)N4CCOCC4)c3)coc2c1	none
O=C(COc1ccccc1)N/N=C/c1ccc([N+](=O)[O-])o1	tim23-1 inh 54 | tim23-1 conf 75
c1csc(CSc2nnc3sc4ccccc4n23)c1	tim23-1 inh 54 | tim23-1 conf 50
COc1ccc(CCn2c(-c3ccc(C(C)(C)C)cc3)n[nH]c2=S)cc1OC	none
Cc1ccc(N(CCC(=O)N2CCOCC2)S(=O)(=O)c2ccccc2)cc1	none (no result: NALP1 yeast inh)
COc1ccc(/C=C/C2=Nc3ccccc3NC(C)(C)C2)cc1OC	tim23-1 inh 51 (no result: NALP1 yeast inh) | tim23-1 conf 43
CC(=O)Oc1c(S(=O)(=O)c2ccc(C)cc2)c(C)nn1C(C)(C)C	tim23-1 inh 52 | tim23-1 conf inactive
CCC(C)(C)C1CCc2[nH]nc(C(=O)NC(C)C)c2C1 (stereo unspecified)	tim23-1 inh 53 (no result: NALP1 yeast inh) | tim23-1 conf 53
CCN(CC(=O)Nc1ccc(NC(C)=O)cc1)C(=O)Cc1ccc(Cl)c(Cl)c1	none
CC(C)(C)c1ccc(Oc2ncccc2NC(=O)c2cccs2)cc1	none
Cc1ccc(Oc2ccc(OCC(=O)NC(CC(C)C)C(=O)O)cc2)cc1 (stereo unspecified)	none
COC(=O)c1cc(NC(=O)CC2NC3CCCCC3NC2=O)cc(C(=O)OC)c1 (stereo unspecified)	none
CC(C)(C)C(=O)Nc1ccccc1N1CCN(c2ccc(F)cc2)CC1	none
Cc1ccc(C(=O)SC2=NCCS2)cc1	tim23-1 inh 73.2 | tim23-1 conf 49.3
COc1ccc(O)c(/C=N/NC(=O)c2ccc(CSc3nc(C)cc(C)n3)cc2)c1	none
Cc1ccc(CN2CCN(/N=C/c3cc(Br)cc(Br)c3O)CC2)cc1	tim23-1 inh 59 | tim23-1 conf 59
Nc1nc2ccc(C(=O)Nc3ccccc3)cc2s1	none
CC(C)CC(=O)Nc1nnc(CSCc2ccc(F)cc2)s1	none
CC1CCc2c(sc3nc(C(C)(C)C)nc(N4CCN(C(=O)CCl)CC4)c23)C1 (stereo unspecified)	tim23-1 inh 50 | tim23-1 conf 53
C=CCN(CC=C)S(=O)(=O)c1ccc2nc(NC(=O)C3CCCO3)sc2c1 (stereo unspecified)	none
CC(C)c1ccc(NS(=O)(=O)c2ccc(Cl)nc2)cc1	none
O=C1C(NS(=O)(=O)c2cccs2)=C(N2CCN(Cc3ccccc3)CC2)C(=O)c2ccccc21	tim23-1 inh 53 (no result: NALP1 yeast inh) | tim23-1 conf inactive
Cc1nc2c(ccc3nc(NC(=O)c4ccc(S(=O)(=O)N(C)C)cc4)sc32)s1	none
O=C(CSc1cccc[n+]1[O-])Nc1ccccc1Oc1ccccc1	tim23-1 inh 69 | tim23-1 conf 76
COCCNC(=O)c1csc2c1CCCC2	none
COc1cccc(CN2CCNC(=O)C2CC(=O)N(C)C2CCCCC2)c1 (stereo unspecified)	none
O=S(=O)(Nc1ccc(-c2csc(-c3ccccc3)n2)cc1)c1ccccc1	tim23-1 inh 50 | tim23-1 conf inactive
COc1ccc(S(=O)(=O)N2CCCC(C(F)(F)F)C2)cc1 (stereo unspecified)	none
O=C(CSc1cn(CC(=O)N2CCCCCC2)c2ccccc12)NCC1CCCO1 (stereo unspecified)	none
O=S(=O)(NCc1csc(-c2ccccc2)n1)c1ccc(Cl)s1	tim23-1 inh 53 | tim23-1 conf 45
COC(=O)C1=C(C(=O)OC)C(c2cc(Cl)ccc2O)c2sc(=O)[nH]c2S1 (stereo unspecified)	tim23-1 inh 62 | tim23-1 conf 58
Cc1ccc(C(=O)Nc2nc3ccccc3s2)s1	none
O=C1[C@H]2CCC=C[C@H]2[C@H](c2ccccc2Br)N1Cc1ccccc1	tim23-1 inh 56.6 (no result: NLRP3 yeast inh, NALP1 yeast inh) | tim23-1 conf inactive
CC(NC(=S)NC(=O)c1ccccc1)c1ccccc1 (stereo unspecified)	tim23-1 inh 50.3 (no result: NALP1 yeast inh) | tim23-1 conf 41.5
CCN(CC)c1ccc(NC(=O)c2ccccc2Br)cc1S(=O)(=O)Nc1ccccc1OC	tim23-1 inh 50 | tim23-1 conf 86
S=c1[nH]nc(-c2ccccc2)n1Cc1ccccc1	none
COc1ccc(CC(=O)NCc2nc(-c3ccccc3)no2)cc1	none
Brc1ccc2oc(-c3ccn[nH]3)cc2c1	tim23-1 inh 65 | tim23-1 conf 48
CCOC(=O)c1sc(=NC(=O)c2ccco2)n(C)c1C	tim23-1 inh 54 | tim23-1 conf 44
Oc1ccc(/C=N/Nc2cccc(Cl)n2)c(O)c1	tim23-1 inh 56 | tim23-1 conf 44
CN1C(=O)S/C(=C/c2cccnc2)C1=O	none
O=C1[C@H]2CCC=C[C@H]2[C@H](c2cccc(Br)c2)N1Cc1ccccc1	tim23-1 inh 58.3 (no result: NLRP3 yeast inh, NALP1 yeast inh) | tim23-1 conf 52.6
CC(C)NC(=S)NNc1nc2ccccc2s1	none
C[N+]1(CC2COC3(CCCCC3)O2)CCCC1 (stereo unspecified)	none
O=C(NC(=S)NCc1ccco1)c1cccc(Cl)c1	tim23-1 inh 57 | tim23-1 conf 47
Cc1cc(Nc2ccccc2)nc(NCc2ccccc2)n1	none
c1ccc(CNc2nc(-c3ccccc3)nc3ccccc23)cc1	tim23-1 inh 56 | tim23-1 conf inactive
O=C(c1ccc(CS(=O)Cc2ccc(Cl)cc2)o1)N1CCN(c2ccc(F)cc2)CC1 (stereo unspecified)	none
CC1(C)CC2CC(C)(CN2S(=O)(=O)c2ccc(F)cc2F)C1 (stereo unspecified)	tim23-1 inh 51.6 (no result: NALP1 yeast inh) | tim23-1 conf 48.6
CN(C(=O)c1ccco1)c1nnc(C23CC4CC(CC(C4)C2)C3)s1	tim23-1 inh 55 | tim23-1 conf 59
Cn1c(N2CCOCC2)nc2c1c(=O)n(Cc1ccc(Cl)c(Cl)c1)c(=O)n2C	tim23-1 inh 55 | tim23-1 conf inactive
Cc1ccc(C(=O)C(C)OC(=O)c2n[nH]c(=O)c3ccccc23)cc1 (stereo unspecified)	none
Cc1[nH]c2ccccc2c1C(C[N+](=O)[O-])c1cccc(O)c1 (stereo unspecified)	none
S=C(Nc1ccc(Nc2ccccc2)cc1)Nc1ccccn1	tim23-1 inh 51.6 | tim23-1 conf inactive
COC(=O)CC1=NN(c2ccccc2)C(=O)/C1=C\c1ccc(OC)cc1	none
CCC(CC)NC(=O)CO/N=C/c1ccccc1OC(F)F	none
Nc1cc(S(=O)(=O)Nc2ccccc2Cl)ccc1N1CCCCC1	tim23-1 inh 58 (no result: NALP1 yeast inh) | tim23-1 conf 62
O=C(Cc1ccc(Cl)cc1)NN1C(=O)c2ccccc2C1=O	none
CCc1ccc(NC(=O)Nc2ccsc2C(=O)OC)cc1	tim23-1 inh 56 | tim23-1 conf 57
Oc1ccc(-c2nnc(-c3ccc(O)cc3)nn2)cc1	none
COc1cc(/C=C/[N+](=O)[O-])ccc1OC(=O)/C=C/c1ccc(F)cc1	tim23-1 inh 55 | tim23-1 conf 51
CCOC(=O)C1CCCN(C(=O)Cn2ncc3c([nH]c4ccccc43)c2=O)C1 (stereo unspecified)	none
O=Cc1ccc2cccnc2n1	none
CCCC(C(=O)NC1CCCC1)N(CC1CCCO1)C(=O)CNS(=O)(=O)c1ccccc1 (stereo unspecified)	none
